Laboratory results: the supplement of paper PMC13380429
Counter-ions that a name gives are not always drawn. Unmarked numbers belong to inactive results.

Test system: Vero E6 infected with SARS-CoV-2
Assay: inhibition of SARS-CoV-2 cytopathic effect; higher = more antiviral protection, active = above 15
Conditions: 48 h

| Compound | inhibition of SARS-CoV-2 cytopathic effect (1 nM) [%] | inhibition of SARS-CoV-2 cytopathic effect (8.33 nM) [%] | inhibition of SARS-CoV-2 cytopathic effect (100 nM) [%] | inhibition of SARS-CoV-2 cytopathic effect (833.33 nM) | inhibition of SARS-CoV-2 cytopathic effect (10000 nM) [%] |
| --- | --- | --- | --- | --- | --- |
| CN(C)C(=O)COC(=O)Cc1ccc(OC(=O)c2ccc(NC(=N)N)cc2)cc1 [Camostat mesylate] | 0.94 | -0.39 | -0.94 | 1.08% | -0.11 |
| O=C(Nc1ccc(CN2CCOCC2)cc1)c1ccc(-c2cccc(Cl)c2)o1 | 0.42 | -1.17 | 0.17 | 0.72% | -0.79 |
| FC(F)(F)C(F)(F)C(F)(F)C(F)(F)C(F)(F)C(F)(F)C(F)(F)C(F)(F)Br [perflubron] | -0.32 | 1.61 | 1.51 | -1.6% | 0.45 |
| CCNC(=O)[C@H]1O[C@@H](n2cnc3c(N)ncnc32)[C@H](O)[C@@H]1O | 3.12 | 1.83 | -2.78 | -3.3% | -1.61 |
| Cc1cccc(C)c1NC(=O)CN1CCCCCC1 [pincainide] | -3.17 | -5.99 | -2.63 | -1.95% | 0.04 |
| CNc1nc(C)nc(N[C@H]2CCC[C@@H](C(=O)NCc3ccc(C#N)cc3C(F)(F)F)C2)n1 | 1.51 | -1.43 | -0.92 | -0.12% | -2.39 |
| COC(=O)[C@]12CCC(C)(C)C[C@H]1[C@H]1C(=O)C=C3[C@@]4(C)C=C(C#N)C(=O)C(C)(C)[C@@H]4CC[C@@]3(C)[C@]1(C)CC2 [Bardoxolone Methyl] | 2.85 | 3.94 | -1.03 | 33.7% (active) | -23.4 |
